The text below walks through data of PubChem BioAssay (Tox21).

Experiment [1] concerns the target Progesterone receptor (Homo sapiens) (UniProt P06401). Put plainly: qHTS assay to identify small molecule agonists of the progesterone receptor (PR) signaling pathway (AID 1346784; calls by dose curve; note: nearly all actives have a fitted effect of over 30% in size). The essentials:
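Agonist qHTS: compounds pinned onto 3,000 PR-UAS-bla HEK 293T cells per well in charcoal-stripped serum medium, 16hr at 37C, then beta-lactamase activity measured by LiveBLAzer FRET fluorescence after 2 hours at room temperature.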
In general terms: Quantitative high-throughput screening tests each substance at several concentrations.

Experiment [2] has the same target. As to the kind of experiment: qHTS assay to identify small molecule antagonists of the progesterone receptor (PR) signaling pathway (AID 1346795; active = well fitted inhibition curve with a large enough effect in the signal ratio in the repeat runs, not every such curve was filed as active; the % refers to the signal ratio). The gist of the method:
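Antagonist mode with agonist R5020 at 1 nM final and 16 hr incubation at 37C. Reporter was beta-lactamase driven by UAS in HEK293T (PR-UAS-bla), 2% charcoal-stripped serum; signal from LiveBLAzer FRET substrate, 2 hr at room temperature.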

Experiment [3] is described as follows: qHTS assay to identify small molecule antagonists of the progesterone receptor (PR) signaling pathway - cell viability counter screen (AID 1346798). Note: series mostly up to about 92 µM; nearly all actives have a fitted effect of over 50% in size. The essentials:
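Cytotoxicity read as CellTiter-Glo luminescence (30 min, room temperature) in the same wells as the beta-lactamase readout. HEK293T PR-UAS-bla cells in charcoal-stripped 2% FBS received compound and R5020, then 16 h at 37C, 5% CO2.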

The nature of experiment [4]: qHTS assay to identify small molecule agonists of the progesterone receptor (PR) signaling pathway - cell viability counter screen (AID 1346799; calls by dose curve; note: nearly all actives have a fitted effect of over 45% in size). The essentials: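 Cytotoxicity measured by CellTiter-Glo luminescence (30 min, RT) in the same wells as the PR beta-lactamase agonist read. Those HEK293T cells had 16 h compound treatment at 37 C in 2% charcoal-stripped FBS medium.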

Experiment [5] in a line: qHTS assay to identify small molecule antagonists of the TGF-beta/Smad signaling pathway - cell viability counter screen (AID 1346824). Note: nearly all actives have a fitted effect of over 50% in size. The gist of the method:
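SBE-bla HEK 293T cells were plated overnight at 37 C, then given compounds in DMSO plus TGF-beta1 (added as 0.25 ng/mL solution) for 5 hr. After the bla read, CellTiter-Glo was added to the same wells and luminescence read after 30 min at room temperature.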

Experiment [6] can be described thus: qHTS assay to identify small molecule agonists of the TGF-beta/Smad signaling pathway - cell viability counter screen (AID 1346829). Note: top concentration of the series differs between compounds; nearly all actives have a fitted effect of over 45% in size. The gist of the method: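 After overnight seating at 37 C and 5% CO2, reporter cells got compounds for 5 hr and FRET substrate for 2 hr; cell viability then came from CellTiter-Glo luminescence.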
The nature of experiment [7]: qHTS assay to identify small molecule agonists of the TGF-beta/Smad signaling pathway (AID 1346859; active = well fitted activation curve with a large enough effect in the signal ratio in the repeat runs, not every such curve was filed as active; the % refers to the signal ratio; note: series mostly up to about 77 µM). The gist of the method: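 Fluorescence (ex 405 nm; em 460 and 530 nm) was read 2 h after LiveBLAzer FRET substrate at RT. The preceding compound treatment of overnight-plated SBE-bla HEK293T cells lasted 5 h at 37 C.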
Experiment [8] has as its target Thyrotropin-releasing hormone receptor (Homo sapiens) (UniProt P34981). As to the kind of experiment: qHTS assay to identify small molecule antagonists of the thyrotropin-releasing hormone receptor (TRHR) signaling pathway (AID 1346877; active = well fitted inhibition curve with a large enough effect in the repeat runs, not every such curve was filed as active; note: series mostly up to about 51 µM). The essentials:
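In this cell-based calcium flux format, HEK293 cells expressing TRHR received test compound for 5 min before the agonist TRH (1 nM final). Dye loading lasted 2 h at 37 °C.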

Experiment [9] shares this target. As to the kind of experiment: qHTS assay to identify small molecule agonists of the thyrotropin-releasing hormone receptor (TRHR) signaling pathway (AID 1346891; calls by dose curve; note: series mostly up to about 58 µM). The essentials:
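Agonist-mode intracellular calcium readout: kinetic fluorescence over 3 min at 1 s intervals after compound addition to TRHR-HEK293 cells (18 h seeded, 2 h dye-loaded at 37 C). Fifteen concentrations, triplicates.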

Experiment [10] is described as follows: Human pregnane X receptor (PXR) small molecule agonists, qHTS cell viability counter screen (AID 1346977). Note: nearly all actives have a fitted effect of over 50% in size. The gist of the method:
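Same-well viability read: CellTiter-Fluor added after 23 hr compound exposure, fluorescence measured 1 hr later. Cells were PXR-Luc HepG2 seeded at 2,000/well in 5% charcoal-stripped FBS medium, rested 5 hr before dosing at 37 C.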

The nature of experiment [11]: Caspase-3/7 induction in HepG2 cells by small molecules, qHTS assay (AID 1346978). Note: nearly all actives have a fitted effect of over 15% in size. The gist of the method:
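Wild-type HepG2 cells (2,000/well) were settled 5 h at 37 C, 5% CO2, then exposed to compounds in DMSO for 17 h. Caspase-3/7 activity was read by luminescence 30 min after adding Caspase-Glo 3/7 reagent at room temperature.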

A short description of experiment [12]: Caspase-3/7 induction in CHO-K1 cells by small molecules, qHTS cell viability counter screen (AID 1346979). Note: nearly all actives have a fitted effect of over 35% in size. The essentials:
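Cytotoxicity counter screen: CellTiter-Fluor added to compound-treated wild-type CHO-K1 cells at 16 h (37C, 5% CO2), fluorescence measured 1 h later; same wells as caspase-3/7 measurement.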

Experiment [13] can be described thus: Caspase-3/7 induction in HepG2 cells by small molecules, qHTS cell viability counter screen (AID 1346981). Note: series mostly up to about 92 µM; nearly all actives have a fitted effect of over 30% in size. The gist of the method:
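Counter screen for cytotoxicity: HepG2 exposed 16 hr to compounds, then CellTiter-Fluor viability signal (fluorescence, 1 hr reagent incubation).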

The target in experiment [14] is Nuclear receptor subfamily 1 group I member 2 (Homo sapiens) (UniProt O75469). As to the kind of experiment: Human pregnane X receptor (PXR) small molecule agonists, qHTS assay (AID 1346982). Note: nearly all actives have a fitted effect of over 35% in size. The essentials:
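Luminescence (ONE-Glo, 30 min RT) after 24 hr compound exposure of PXR-Luc HepG2 cells; cells rested 5 hr post-plating in 5% charcoal-stripped FBS medium.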

Experiment [15] concerns the target Nuclear receptor subfamily 1 group I member 2 (Rattus norvegicus) (UniProt Q9R1A7). Put plainly: Rat pregnane X receptor (rPXR) activation by small molecules, qHTS assay (AID 1346983). Note: nearly all actives have a fitted effect of over 20% in size. The following applies: rPXR luciferase reporter cells, One-Glo luminescence, 24 h; max activation: stronger effect = higher value. The gist of the method: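 Cell-based rPXR luciferase reporter assay, 2,000 cells per well, rested 5hr at 37 C before compound addition in DMSO, then 24 hr at 37 C. One-Glo reagent was added and luminescence read after 30 min at room temperature.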

Experiment [16] addresses Nuclear receptor subfamily 1 group I member 2 (Homo sapiens) (UniProt O75469). As to the kind of experiment: CYP3A4 induction through human pregnane X receptor (PXR) by small molecules, qHTS assay (AID 1346984). Note: nearly all actives have a fitted effect of over 40% in size. The gist of the method: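 DPX-2 reporter cells; 24h cpd, 37C; Luciferin-IPA 3uM final x3h; One-Glo 30 min RT; lumi read.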
For experiment [17], the target named is Cytochrome P450 2D6 (Homo sapiens) (UniProt P10635). As to the kind of experiment: Cytochrome P450 Family 2 Subfamily D Member 6 (CYP2D6) small molecule antagonists: luciferase reporter qHTS assay (AID 1671196). For activity change, negative = inhibition: series mostly up to about 120 µM. Note: nearly all actives have a fitted effect of over 50% in size. Note: potency is the fitted concentration of half-maximal effect. The gist of the method: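 Inhibition of CYP2D6 was gauged by loss of luminescence, since light produced tracks the luciferin generated from a proluciferin substrate. A 10 min room-temperature preincubation preceded 1 h NADPH-supported turnover.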
In general terms: In a reporter assay the amount or activity of a reporter protein is the signal.

Experiment [18] deals with Cytochrome P450 2C19 (Homo sapiens) (UniProt P33261). As to the kind of experiment: Cytochrome P450 Family 2 Subfamily C Member 19 (CYP2C19) small molecule antagonists: luciferase reporter qHTS assay (AID 1671197). Note: series mostly up to about 120 µM; nearly all actives have a fitted effect of over 65% in size. The essentials: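 Inhibition of CYP2C19 was scored from loss of luminescence in a P450-Glo proluciferin substrate assay, NADPH-started and run 1 h at 37C, with ketoconazole as positive control.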

Experiment [19] is described as follows: Caspase-3/7 induction in CHO-K1 cells by small molecules, qHTS assay (AID 1346980). Note: nearly all actives have a fitted effect of over 15% in size. The gist of the method:
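Wild-type cells were seeded at 1,500 per well and settled 5 hr at 37 C, 5% CO2, then exposed to DMSO-dissolved compounds for 17 hr. Caspase-Glo 3/7 reagent was added, and luminescence was read after 30min at room temperature.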

The target of experiment [20] is Nuclear receptor subfamily 1 group I member 2 (Homo sapiens) (UniProt O75469). As to the kind of experiment: Human pregnane X receptor (PXR) activation by small molecules, qHTS assay (AID 1346985). Note: nearly all actives have a fitted effect of over 40% in size. The essentials: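 DPX-2 cells (HepG2 co-transfected with a PXR response element and a CYP3A4-promoter luciferase construct) were seeded at 2,000 per well, rested 5 hr at 37C, then exposed to DMSO-dissolved compounds for 24 hr. Activation was read as luciferase luminescence.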

SMILES strings stand for the structures. Values without a mark were called inactive. Records with an inconclusive call do not appear. Activity calls are given as the source filed them. Unless noted, calls come from the whole dose curve; as a rule, active = well fitted curve in the direction sought with a large enough effect in the repeat runs; inconclusive = weak or mixed curves; inactive = no such curve, though single readings can be large; an effect the other way counts as inactive or inconclusive.
% is set by controls: 0 for no effect and ±100 for the full control effect.

Sequence of Thyrotropin-releasing hormone receptor (Homo sapiens) (P34981 whole entry, looked up): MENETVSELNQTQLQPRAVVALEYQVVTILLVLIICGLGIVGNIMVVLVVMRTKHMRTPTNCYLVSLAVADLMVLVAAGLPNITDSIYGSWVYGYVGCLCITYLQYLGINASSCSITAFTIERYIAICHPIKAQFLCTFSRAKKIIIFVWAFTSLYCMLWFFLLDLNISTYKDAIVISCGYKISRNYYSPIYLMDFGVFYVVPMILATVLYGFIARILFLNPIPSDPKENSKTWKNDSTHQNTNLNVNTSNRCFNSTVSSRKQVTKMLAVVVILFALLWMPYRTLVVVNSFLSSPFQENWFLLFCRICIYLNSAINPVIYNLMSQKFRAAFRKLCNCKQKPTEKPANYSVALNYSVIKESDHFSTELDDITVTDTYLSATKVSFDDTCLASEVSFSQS
Sequence of Nuclear receptor subfamily 1 group I member 2 (Rattus norvegicus) (Q9R1A7 whole entry, looked up): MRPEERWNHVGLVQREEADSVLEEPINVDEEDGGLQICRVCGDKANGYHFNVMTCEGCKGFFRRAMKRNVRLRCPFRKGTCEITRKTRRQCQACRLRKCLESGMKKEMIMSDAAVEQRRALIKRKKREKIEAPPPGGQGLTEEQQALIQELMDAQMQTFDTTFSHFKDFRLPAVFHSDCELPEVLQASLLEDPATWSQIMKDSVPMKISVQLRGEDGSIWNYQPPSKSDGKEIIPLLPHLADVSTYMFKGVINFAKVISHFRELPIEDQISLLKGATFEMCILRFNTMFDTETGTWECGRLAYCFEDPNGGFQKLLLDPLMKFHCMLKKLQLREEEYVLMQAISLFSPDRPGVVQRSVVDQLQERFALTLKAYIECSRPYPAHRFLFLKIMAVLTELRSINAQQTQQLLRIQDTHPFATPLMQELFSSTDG
Sequence of Cytochrome P450 2C19 (Homo sapiens) (P33261 whole entry, looked up): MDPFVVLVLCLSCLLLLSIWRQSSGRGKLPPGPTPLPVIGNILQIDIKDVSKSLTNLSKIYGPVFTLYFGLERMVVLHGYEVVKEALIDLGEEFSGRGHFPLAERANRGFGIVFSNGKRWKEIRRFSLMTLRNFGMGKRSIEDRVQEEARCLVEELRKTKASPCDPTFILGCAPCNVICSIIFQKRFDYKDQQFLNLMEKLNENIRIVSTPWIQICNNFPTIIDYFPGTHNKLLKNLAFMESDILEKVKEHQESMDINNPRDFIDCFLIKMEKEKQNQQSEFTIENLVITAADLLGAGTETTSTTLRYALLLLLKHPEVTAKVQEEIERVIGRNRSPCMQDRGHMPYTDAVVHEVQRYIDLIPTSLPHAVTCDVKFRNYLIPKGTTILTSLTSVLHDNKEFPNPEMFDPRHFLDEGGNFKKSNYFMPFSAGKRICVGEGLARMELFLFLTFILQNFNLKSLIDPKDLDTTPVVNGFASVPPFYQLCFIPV
Sequence of Nuclear receptor subfamily 1 group I member 2 (Homo sapiens) (O75469 whole entry, looked up): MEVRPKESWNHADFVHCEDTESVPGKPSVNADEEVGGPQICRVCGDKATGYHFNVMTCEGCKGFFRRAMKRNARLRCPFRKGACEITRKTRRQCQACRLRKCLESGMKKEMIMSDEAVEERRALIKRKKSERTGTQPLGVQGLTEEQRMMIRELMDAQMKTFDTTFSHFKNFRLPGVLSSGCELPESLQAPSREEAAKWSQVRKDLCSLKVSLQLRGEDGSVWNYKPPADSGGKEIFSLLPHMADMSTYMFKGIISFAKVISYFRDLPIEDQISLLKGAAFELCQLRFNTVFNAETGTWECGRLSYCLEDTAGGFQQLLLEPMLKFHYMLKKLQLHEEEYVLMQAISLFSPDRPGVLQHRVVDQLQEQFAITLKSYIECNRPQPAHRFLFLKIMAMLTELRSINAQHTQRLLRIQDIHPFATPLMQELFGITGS
Sequence of Cytochrome P450 2D6 (Homo sapiens) (P10635 whole entry, looked up): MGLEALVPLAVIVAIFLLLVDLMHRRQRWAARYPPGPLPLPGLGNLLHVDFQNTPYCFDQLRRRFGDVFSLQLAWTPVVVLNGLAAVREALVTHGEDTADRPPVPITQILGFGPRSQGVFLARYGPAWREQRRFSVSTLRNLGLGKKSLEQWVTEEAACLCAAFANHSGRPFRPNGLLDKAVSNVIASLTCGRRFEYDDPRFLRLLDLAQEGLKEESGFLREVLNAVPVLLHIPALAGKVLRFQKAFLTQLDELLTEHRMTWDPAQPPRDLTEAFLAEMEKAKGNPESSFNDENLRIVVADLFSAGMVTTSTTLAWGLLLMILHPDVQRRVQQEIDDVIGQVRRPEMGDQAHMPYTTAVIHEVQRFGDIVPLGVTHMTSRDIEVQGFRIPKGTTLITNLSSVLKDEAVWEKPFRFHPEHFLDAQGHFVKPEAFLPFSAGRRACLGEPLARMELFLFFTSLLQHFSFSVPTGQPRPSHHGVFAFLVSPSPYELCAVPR
Sequence of Progesterone receptor (Homo sapiens) (P06401 whole entry, looked up): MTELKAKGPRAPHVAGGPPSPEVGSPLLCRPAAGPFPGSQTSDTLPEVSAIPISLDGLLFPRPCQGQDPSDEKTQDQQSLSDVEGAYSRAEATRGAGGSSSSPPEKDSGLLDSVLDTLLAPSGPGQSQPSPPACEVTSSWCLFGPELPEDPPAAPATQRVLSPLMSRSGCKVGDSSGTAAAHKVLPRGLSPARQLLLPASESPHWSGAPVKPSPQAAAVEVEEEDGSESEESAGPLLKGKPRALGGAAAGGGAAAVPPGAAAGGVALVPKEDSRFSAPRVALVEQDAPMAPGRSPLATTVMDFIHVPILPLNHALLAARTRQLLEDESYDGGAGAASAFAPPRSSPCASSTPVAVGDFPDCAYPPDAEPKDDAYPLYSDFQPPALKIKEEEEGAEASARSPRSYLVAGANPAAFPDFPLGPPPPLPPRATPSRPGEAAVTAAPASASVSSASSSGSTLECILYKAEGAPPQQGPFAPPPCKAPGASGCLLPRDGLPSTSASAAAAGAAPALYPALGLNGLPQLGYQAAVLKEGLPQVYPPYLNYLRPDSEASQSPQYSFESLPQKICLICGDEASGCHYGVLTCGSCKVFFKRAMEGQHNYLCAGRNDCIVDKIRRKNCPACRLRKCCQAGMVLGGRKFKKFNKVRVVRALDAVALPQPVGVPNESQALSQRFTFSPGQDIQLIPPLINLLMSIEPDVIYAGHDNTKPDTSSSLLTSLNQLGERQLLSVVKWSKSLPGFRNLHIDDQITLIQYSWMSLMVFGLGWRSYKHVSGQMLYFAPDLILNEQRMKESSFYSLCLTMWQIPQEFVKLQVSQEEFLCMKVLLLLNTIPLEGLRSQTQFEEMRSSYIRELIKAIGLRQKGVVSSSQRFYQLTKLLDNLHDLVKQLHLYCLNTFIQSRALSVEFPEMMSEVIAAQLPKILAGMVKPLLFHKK

With `CC[N+](C)(CC)CCOC(=O)C1c2ccccc2Oc2ccccc21`, the Potency result in experiment [1], in experiment [2], in [3], in experiment [4], in [9] and in [10] was “inactive” throughout. The Potency result in experiment [12], in experiment [13], in [14], in experiment [16] and in experiment [18] was “inactive” in each case. The outcome in [5], in experiment [6], in experiment [7], in [8] and in experiment [11] was inactive. Further, in experiment [15], the max activation was 0.786%. In addition, the Potency in experiment [17] was 2750 nM (active).
For the compound `Cc1c(N)c(=O)n(-c2ccccc2)n1C`, the Potency entry in experiment [1], in [2], in [3], in experiment [4], in [10] and in experiment [12] was “inactive” throughout. For the same compound, the Potency entry in [13] was “inactive”. For the same compound, the compound was called inactive in experiment [5], in [6], in experiment [7], in [8], in experiment [11] and in [19].
For `CCCCS(=O)(=O)N[C@@H](Cc1ccc(OCCCCC2CCNCC2)cc1)C(=O)O`, the Potency result in [1], in experiment [2], in experiment [3], in [4], in experiment [10] and in experiment [12] was “inactive” throughout. For the same compound, the Potency entry in experiment [13], in experiment [14], in [17] and in experiment [18] was “inactive” each time. Moreover, the call in experiment [5], in experiment [6], in [7], in experiment [8], in [11] and in [19] was inactive.
As for `CC(C)=CCC/C(C)=C/C#N`, the Potency result in experiment [1], in experiment [2], in [3], in [4], in experiment [10] and in [12] was “inactive” in each case. Also, the Potency entry in experiment [13] and in experiment [14] was “inactive” each time. Further, the compound was classed as inactive in [5], in [6], in experiment [7], in [8] and in experiment [19].
`CC/C=C\CCOC(C)OCC` (centres undefined): the Potency entry in experiment [1], in experiment [2], in experiment [3], in [4], in experiment [9] and in experiment [10] was “inactive” each time. The Potency result in [12], in experiment [14] and in experiment [18] was “inactive” in each case. The result in [5], in experiment [6], in experiment [7] and in experiment [8] was inactive.
For the compound `OCCc1ccccn1`, the Potency result in [1], in experiment [2], in experiment [3], in experiment [4], in [10] and in experiment [12] was “inactive” each time. Also, the Potency result in experiment [13], in experiment [14], in experiment [17] and in experiment [18] was “inactive” each time. Moreover, the compound was classed as inactive in experiment [5], in experiment [6], in experiment [7], in experiment [8], in [11] and in experiment [19].
As to `NC(N)=NCCN1CCCCCCC1`, the values for the activation in experiment [1] and in experiment [7] were -1.69% [at 0.349 µM] and 0.678% [at 0.29 µM], respectively. Moreover, the activity change, negative = inhibition in experiment [2] is 0.475% [at 0.348 µM]. In addition, the activity change, negative = cytotoxicity in experiment [3] is -0.514% [at 0.348 µM]; in experiment [4], 0.507% [at 0.349 µM]; in experiment [6] it was -17.1% [at 0.29 µM]; in experiment [10], -0.749% [at 0.349 µM]; in experiment [12] it was -1.24% [at 0.349 µM]; in experiment [13], -1.53% [at 0.349 µM]. Besides, the viability change, negative = cytotoxic in experiment [5] is 2.08% [at 0.29 µM]. Further, the caspase activation in experiment [11] is -1.67% [at 0.349 µM]. Besides, the caspase-3/7 activation in experiment [19] was -0.223% [at 0.349 µM]. In [15], the max activation is -2.81%.
For `Cc1ccnc(NS(=O)(=O)c2ccc(N)cc2)n1`, the Potency result in [1], in experiment [2], in experiment [3], in experiment [4], in experiment [10] and in experiment [12] was “inactive” in each case. In addition, the Potency result in [13], in experiment [14], in [16], in experiment [20] and in experiment [18] was “inactive” each time. Also, the result in experiment [5], in experiment [6], in experiment [7], in [11] and in experiment [19] was inactive. Further, the max activation in experiment [15] was -0.793%.
